CHT inh – inhibitors of human choline transporter CHT; Q9GZV3; CHT-expressing cells, membrane potential dye, choline response; hits give low values; B-score at 10 µM; 310,000 compounds, 0.86% hits; AID 488975;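 active = B-score over 3 SD under the library average, and starting fluorescence ratio not unusually high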;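 also: choline stimulus applied at its EC90 after an EC20 pre-addition; B-score computed on integrated fluorescence ratio after choline addition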
ALR H2O2 inh – inhibitors of human sulfhydryl oxidase ALR; inhibition, % (concentration not given with the values); 290,000 compounds, 3.8% hits; purified ALR, DTT oxidation, H2O2 HRP-luminol luminescence;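 active = mean replicate inhibition above about 79%, with every replicate also reaching it, limit read from the data; inconclusive = only one of the two criteria met; inactive = mean below limit and not every replicate reaching it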
Target sequence (P55789 whole entry, looked up): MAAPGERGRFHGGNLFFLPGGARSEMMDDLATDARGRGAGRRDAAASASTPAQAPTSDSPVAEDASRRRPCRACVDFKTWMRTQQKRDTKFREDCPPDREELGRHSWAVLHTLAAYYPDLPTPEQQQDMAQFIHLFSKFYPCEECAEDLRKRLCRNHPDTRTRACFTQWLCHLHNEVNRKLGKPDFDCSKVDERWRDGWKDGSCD
AI-2 QS mod – modulators of Vibrio harveyi AI-2 quorum sensing system; activity change, % at 7.5 µM; Vibrio harveyi JMH597 AI-2 luminescence/OD600 ratio, 9 h; hits give low values; strain lacks LuxN and CqsS sensors; 0 = neutral-control median; 300,000 compounds, 0.4% hits; in the data active = activity change below about -75%, passing the limit was not always enough; inconclusive = no clear call, values can overlap the other calls;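 also: luminescence divided by OD600 gain over 9 h not by final OD600 alone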
PREPL inhibitor – inhibitors of human prolyl oligopeptidase-like enzyme PREPL. recombinant PREPL, fluorescence polarization activity-based probe. inhibition, % at 5.96 µM. 320,000 compounds, 0.68% hits. AID 2751; in the data active = inhibition above about 43%;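 also: 0% = enzyme with DMSO and 100% = wells lacking enzyme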
CHT allo act – allosteric activators of human choline transporter CHT; Q9GZV3; 310,000 compounds, 0.49% hits; CHT-expressing cells, membrane potential dye, choline EC20; hits give high values; LV-AA mutant CHT in HEK293 cells; B-score at 10 µM;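 active = initial fluorescence not abnormally high and integrated response B-score, plate-corrected, over 3 SD above library mean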
Numbers without * were called inactive; i = inactive; ? = inconclusive; . = no result shown. Sampled rows, rich in hits. Any-hit rate of the full collection: about 5%.

SMILES | CHT inh | ALR H2O2 inh | AI-2 QS mod | PREPL inhibitor | CHT allo act
Cc1cccc(N2CCC(N=CN(C)C)=N2)c1 | i | 99* | 16 | 14 | i
Cc1csc(NC(=O)CSc2nnc(C)c(=O)n2N)n1 | i | 99* | 14 | 1 | i
CC(NCC(=O)Nc1ccccc1C(=O)NC1CC1)c1cccc(C(F)(F)F)c1 (stereo not given) | . | 3 | . | -2 | .
CSc1nnc(-c2ccc(S(=O)(=O)N3CCOCC3)cc2)n1C | i | 0 | 11 | -9 | i
Cc1ccc(NC(=O)CSc2nnc(-c3ccco3)c(-c3ccco3)n2)cc1 | i | 99* | 18 | 11 | i
CC1=C(C)CS(=O)N(S(=O)(=O)c2ccc(Cl)cc2)C1 (stereo not given) | i | 99* | 60 | -16 | i
COc1ccc(C(=O)NC(=S)NNC(=O)Cc2cccs2)cc1 | i | 99* | 66 | 2 | i
Cn1c2ccccc2c(=O)c2ccc(-c3ccc4c(c3)OCO4)cc21 | i | 13 | -2 | -20 | i
C/C(=N\NC(=O)c1ccc(Cn2cc(Br)cn2)o1)c1ccc(NC(=O)c2ccoc2C)cc1 | . | . | 25 | . | .
Nc1ccc([N+](=O)[O-])cc1C(=O)NNC(=O)c1ccco1 | i | 3 | 10 | 2 | i
COc1ccc(NS(=O)(=O)c2cccc(C(=O)NNC(=O)CNC(=O)c3ccccc3F)c2)cc1 | i | -6 | 20 | -1 | i
COc1ccc(-c2n[nH]c(=S)n2-c2ccc3c(c2)OCCO3)cc1 | i | 91* | 22 | -1 | i
CCOC(=O)/C(=N\Nc1cccc(C(F)(F)F)c1)N(CCOC)CCOC | i | 97* | 11 | 3 | i
COc1ccc(NC2CCCN(C(=O)c3ccc(C(C)=O)cc3)C2)cc1 (stereo not given) | i | 98* | 19 | . | i
CCS(=O)(=O)N1CCN=C1SCc1cccc(F)c1 | i | 48 | 27 | -2 | i
Cc1cc(=O)n(-c2ccc(C(=O)O)cc2)[nH]1 | i | -48 | 3 | 8 | i
COc1ccc(S(=O)(=O)N[C@@H](CSCc2ccccc2)C(=O)O)cc1 | i | -6 | 12 | . | i
COc1cc(/C=C/C(=O)OCC(=O)Nc2ccc3c(c2)OCO3)ccc1O | . | . | . | 12 | .
CSc1ccc2[nH]c(=O)cc(C)c2c1 | i | 100* | 24 | 14 | i
O=C(O)c1cc([N+](=O)[O-])ccc1NCCc1ccccc1 | i | 3 | -10 | -4 | i
O=C(Nc1ccccc1C(=O)O)c1cccc(S(=O)(=O)Nc2ccc(Br)cc2)c1 | i | 99* | -9 | -3 | i
NC(=O)CC(NC(=O)c1ccc(Br)cc1)c1ccc(N2CCN(c3ccccc3)CC2)c([N+](=O)[O-])c1 (stereo not given) | i | 3 | 17 | -2 | i
Cc1noc(NS(=O)(=O)c2ccc(NC(=O)C34CC5CC(C3)CC(n3cnc(Br)n3)(C5)C4)cc2)c1C | i | . | 18 | 15 | i
CCOC(=O)CCNC(=O)N1CCCC(N(C)CCc2ccccc2)C1 (stereo not given) | i | -2 | 6 | 7 | i
Cc1nc2ccc(C(=O)N3CCN(Cc4ccccc4)CC3)cc2[nH]1 | i | -2 | 4 | 5 | i
SMILES | CHT inh | ALR H2O2 inh | AI-2 QS mod | PREPL inhibitor | CHT allo act
Cc1[nH]c2ccc(C(=O)NCCCN(C)C3CCCCC3)cc2c1C | i | 11 | -3 | 16 | i
COc1ccc(N/N=C(\C#N)C(=N)N2CCOCC2)cc1 | i | 99* | 15 | 12 | i
COc1cc(-c2cc(=O)c3c(O)c(OC)c(OC)cc3o2)cc(OC)c1O | i | 77* | -6 | 17 | i
CCN(CC)c1ccc(C2C(C(=O)OCCOC)=C(C)NC3=C2C(=O)CCC3)cc1 (stereo not given) | i | 99* | 10 | 0 | i
Cn1c(N/N=C/c2cc3ccccc3nc2Cl)nc2ccccc21 | i | . | 44 | 23 | i
c1ccc(CCN=C2CCCc3c2[nH]c2ccccc32)cc1 | i | 9 | 20 | -3 | i
COc1ccc(-c2nc(CN3CCC(C(=O)NC4CCCC4)CC3)c(C)o2)cc1OC | i | -6 | 13 | 11 | i
CCCCCCCC[n+]1cccc(C(=O)N(CC)CC)c1 | i | -5 | 22 | 1 | i
CCOC(=O)c1c(CN2CCCCC2)n(C)c2cc(Br)c(O)c(CN(C)C)c12 | i | 26 | 4 | 5 | 11*
O=C(CSc1nc2ccccc2s1)N1c2ccccc2Sc2ccccc21 | i | -5 | 14 | -10 | i
Cc1ccc(O)c(Nc2c3ccccc3nc3ccccc23)c1 | i | 99* | 21 | 11 | i
Cc1ccc(NC(=O)N2CCCC(C(=O)O)C2)cc1 (stereo not given) | i | -2 | 9 | -5 | i
COc1ccc(CCNC(=O)C(C)n2nc(C)n3c(cc4occc43)c2=O)cc1OC (stereo not given) | i | 1 | 11 | -3 | i
COc1cc(CNc2ccc3[nH]c(=O)[nH]c3c2)ccc1OCc1ccc(F)cc1 | i | 89* | 0 | 31 | i
O=C(N/N=C/c1ccco1)C1CC1c1ccccc1 (stereo not given) | i | 12 | -86* | -11 | i
CC(C)n1cnc2cc(NCc3ccco3)ccc21 | i | 84* | -1 | 14 | i
Cn1c(N)c(C(=O)Nc2ccccc2F)sc1=S | i | 99* | 16 | 6 | i
O=C(CSc1nc2ccccc2s1)N1CCN(C(=O)c2ccco2)CC1 | i | 99* | 15 | -14 | i
Nc1cc(C(F)(F)F)ccc1-n1cccc1 | i | 2 | 6 | -3 | i
CCn1c(C)nc2cc(C(=O)N/N=C/c3ccc(O)cc3)ccc21 | i | 99* | 8 | 0 | i
COC(=O)/C(=N/Nc1cccc(C)c1)N1CCCc2ccccc21 | i | 99* | 17 | 6 | i
O=C(O)/C=C/c1ccc(O)c(O)c1 | i | 98* | 21 | -2 | i
CCCn1c(N)c(C(=O)CSc2nc3ccccc3s2)c(=O)[nH]c1=O | i | 97* | 19 | 1 | i
CCOC(=O)c1c(CN2CCN(CCO)CC2)n(C)c2cc(Br)c(OC)cc12 | i | -8 | 14 | 1 | 7.7*
O=C(O)/C=C/C(=O)c1c(-c2ccccc2)[nH]c2ccccc12 | i | 98* | 11 | -7 | i
SMILES | CHT inh | ALR H2O2 inh | AI-2 QS mod | PREPL inhibitor | CHT allo act
COc1ccc(-c2[nH]ncc2C=O)cc1OC | i | 1 | 16 | 11 | i
COc1cc(/C=N/NC(=O)c2nc(-c3ccccc3)n(-c3ccccc3)n2)ccc1O | i | 85* | 27 | 12 | i
COc1ccc(OCC(O)CN2CCC(CN3C(=O)c4cccc5cccc(c45)C3=O)CC2)cc1 (stereo not given) | i | -7 | 23 | 4 | i
CCC(=O)c1ccc(OCC(O)CN2CCN(S(=O)(=O)c3ccc(NC(C)=O)cc3)CC2)cc1 (stereo not given) | i | -3 | 22 | 2 | i
COc1ccc(NC(=O)Nc2cccc3c2O[C@H](CN(C)S(=O)(=O)c2c(C)noc2C)[C@@H](C)CN([C@H](C)CO)C3=O)cc1 | . | -5 | . | 33 | .
Cc1cc(N2CCN(S(=O)(=O)c3ccc(Br)cc3)CC2)n2ncnc2n1 | i | -34 | 38 | 17 | i
CC(=O)Nc1ccc(C(=O)n2nc(C)cc2C)cc1 | i | -4 | 11 | 4 | i
O=C(NCC(c1cccnc1)N1CCN(c2ccc(F)cc2)CC1)OCc1ccccc1 (stereo not given) | i | 64 | ? | 1 | i
CC1CCN(C(=O)COC(=O)c2cccs2)CC1 | . | -4 | . | 9 | .

Screens as filed in PubChem BioAssay.
